Assay results published in PubChem BioAssay (EPA / NIEHS).
The source made the active and inactive calls. How the source made its calls: active means hit-call score of the fitted dose curve at least 0.9, where 1 is the maximum; inactive means score below 0.9.

Columns and labels:
[1] = ATG_E_Box_CIS: Attagene CIS-FACTORIAL HepG2 Assay for human Enhancer Box (E-box) (AID 2282936); conditions: HepG2 E-box cis-reporter transcription, actives raise or lower the signal
In short: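 Fluorescent reporter fragments separated by capillary electrophoresis gave the signal; mRNA came from HepG2 cells transfected with cis-element reporters and treated 24 h. Curves fitted bidirectionally relative to DMSO controls.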

[2] = ATG_M_61_CIS: Attagene CIS-FACTORIAL HepG2 Assay for M61 Transcription Factor (Internal Marker) (AID 2282937); conditions: HepG2 Attagene CIS-FACTORIAL M61 internal marker reporter; actives raise or lower the signal
In short: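 Readout: fluorescent reporter mRNA fragments resolved by capillary electrophoresis after RT-PCR. Transiently transfected human HepG2 cells carried MRTU constructs reporting endogenous TF activity; 24 h chemical exposure; gain or loss of signal fitted relative to DMSO.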

[3] = ATG_EGR_CIS: Attagene CIS-FACTORIAL HepG2 Assay for human Early Growth Response 1 (EGR1) (AID 2282938); conditions: HepG2 Attagene CIS-FACTORIAL EGR reporter mRNA; actives raise or lower the signal
In short: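 Read-out: fluorescent reporter-mRNA fragments resolved by capillary electrophoresis after RT-PCR, 24 h post-dose in transiently transfected HepG2. Endogenous transcription-factor activity reported via cis-element-regulated reporter units; gain or loss fitted relative to DMSO.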

[4] = ATG_M_19_CIS: Attagene CIS-FACTORIAL HepG2 Assay for M19 Transcription Factor (Internal Marker) (AID 2282939); conditions: HepG2 Attagene CIS-FACTORIAL M19 internal marker reporter; actives raise or lower the signal
In short: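 In this multiplexed cell assay, transiently transfected HepG2 reporter units report endogenous transcription-factor activity; after 24 hours of treatment, labelled reporter cDNA fragments are quantified by capillary electrophoresis and fitted bidirectionally against DMSO.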

[5] = ATG_Ets_CIS: Attagene CIS-FACTORIAL HepG2 Assay for human Erythroblast Transformation Specific (ETS) (AID 2282941); conditions: HepG2 ETS cis-reporter transcription, actives raise or lower the signal
In short: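 Bidirectional fit versus DMSO of reporter mRNA signal, detected by RT-PCR and capillary electrophoresis in HepG2 cells transiently transfected with cis-element reporters and dosed 24 h.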

[6] = target: Hepatocyte nuclear factor 3-beta (Homo sapiens) (UniProt Q9Y261); experiment: ATG_FoxA2_CIS: Attagene CIS-FACTORIAL HepG2 Assay for human Forkhead box A2 (FOXA2) (AID 2282942); conditions: HepG2 cis-reporter transcription factor activity, 24 h; actives raise or lower the signal
Sequence of Hepatocyte nuclear factor 3-beta (Homo sapiens) (Q9Y261 whole entry, looked up): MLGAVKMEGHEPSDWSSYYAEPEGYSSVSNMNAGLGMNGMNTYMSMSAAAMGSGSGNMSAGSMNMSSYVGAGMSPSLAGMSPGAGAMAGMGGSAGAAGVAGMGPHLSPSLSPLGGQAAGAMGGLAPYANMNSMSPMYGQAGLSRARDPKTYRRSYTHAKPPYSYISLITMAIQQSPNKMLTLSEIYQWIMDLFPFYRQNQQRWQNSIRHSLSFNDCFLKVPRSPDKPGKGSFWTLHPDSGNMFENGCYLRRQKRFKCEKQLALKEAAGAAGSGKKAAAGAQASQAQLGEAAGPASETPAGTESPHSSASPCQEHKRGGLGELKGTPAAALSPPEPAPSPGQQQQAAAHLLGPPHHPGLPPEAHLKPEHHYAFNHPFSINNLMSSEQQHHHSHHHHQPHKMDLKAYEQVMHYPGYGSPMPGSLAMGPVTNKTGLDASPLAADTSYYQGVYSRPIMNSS
In short: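 Readout: fluorescent reporter transcripts resolved by capillary electrophoresis after RT-PCR. Transiently transfected HepG2, 24 h compound exposure, endogenous TF activity at cis promoter elements. Gain or loss of signal fitted relative to DMSO.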

[7] = ATG_FoxO_CIS: Attagene CIS-FACTORIAL HepG2 Assay for human Forkhead box O (FoxO) (AID 2282943); conditions: HepG2 Attagene cis-reporter, FoxO element, mRNA; actives raise or lower the signal
In short: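 HepG2, transient MRTU transfection (cis element, endogenous TFs). Dose 24 h. TriZol RNA → oligo(dT) RT → PCR → 6-FAM primer extension → HpaI cut → CE. Gain/loss vs DMSO.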

[8] = ATG_GATA_CIS: Attagene CIS-FACTORIAL HepG2 Assay for human GATA Binding Protein (AID 2282944); conditions: HepG2 GATA cis-element reporter, Attagene multiplex mRNA; actives raise or lower the signal
In short: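 Measures endogenous transcription factor-driven reporter mRNA in HepG2 cells transiently carrying cis-regulated constructs. 24 h dosing; RNA via oligo(dT) reverse transcription, PCR, HpaI digestion, capillary electrophoresis; fitted relative to DMSO.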

[9] = ATG_GRE_CIS: Attagene CIS-FACTORIAL HepG2 Assay for human Glucocorticoid Response Elements (GRE) (AID 2282947); conditions: HepG2 GRE cis-reporter, Attagene multiplex mRNA; actives raise or lower the signal
In short: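 Multiplexed cis-reporter mRNA induction, HepG2, 24 h post-dose. RT-PCR, FAM-labelled, HpaI-digested amplicons by CE. Bidirectional fit vs DMSO.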

[10] = ATG_ISRE_CIS: Attagene CIS-FACTORIAL HepG2 Assay for human Interferon Regulatory Factor 1 (IRF1) binding to an Interferon-Stimulated Response Element (ISRE) (AID 2282948); conditions: HepG2 ISRE cis-reporter (Attagene), mRNA transcription readout; actives raise or lower the signal
In short: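 Uses HepG2 liver cells transfected with cis-regulated reporters and measures mRNA 24 h post-dosing through RT-PCR, primer-extension labelling and capillary electrophoresis, with DMSO as negative control.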

[11] = ATG_M_32_CIS: Attagene CIS-FACTORIAL HepG2 Assay for M32 Transcription Factor (Internal Marker) (AID 2282949); conditions: HepG2 Attagene cis-factorial M32 reporter, mRNA; actives raise or lower the signal;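 further: background control marker of the multiplexed CIS panel rather than a real target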
In short: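 Using DMSO as baseline, bidirectional curve fits were applied to reporter mRNA signals. These came from transiently transfected HepG2 cells exposed for 24 h, with RNA analysed by RT-PCR, FAM primer extension, HpaI digestion and CE.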

[12] = ATG_M_06_CIS: Attagene CIS-FACTORIAL HepG2 Assay for M06 Transcription Factor (Internal Marker) (AID 2282950); conditions: HepG2 Attagene CIS-FACTORIAL M06 internal marker reporter; actives raise or lower the signal
In short: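 One of many multiplexed endpoints: HepG2 reporter mRNA after 24 h dosing, detected by RT-PCR and capillary electrophoresis fluorescence; gain or loss of signal analysed against DMSO.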

[13] = target: Hypoxia-inducible factor 1-alpha (Homo sapiens) (UniProt Q16665); experiment: ATG_HIF1a_CIS: Attagene CIS-FACTORIAL HepG2 Assay for human Hypoxia Inducible Factor 1 (HIF1A) (AID 2282951); conditions: HepG2 Attagene cis-factorial HIF1a reporter transcription; actives raise or lower the signal
Sequence of Hypoxia-inducible factor 1-alpha (Homo sapiens) (Q16665 whole entry, looked up): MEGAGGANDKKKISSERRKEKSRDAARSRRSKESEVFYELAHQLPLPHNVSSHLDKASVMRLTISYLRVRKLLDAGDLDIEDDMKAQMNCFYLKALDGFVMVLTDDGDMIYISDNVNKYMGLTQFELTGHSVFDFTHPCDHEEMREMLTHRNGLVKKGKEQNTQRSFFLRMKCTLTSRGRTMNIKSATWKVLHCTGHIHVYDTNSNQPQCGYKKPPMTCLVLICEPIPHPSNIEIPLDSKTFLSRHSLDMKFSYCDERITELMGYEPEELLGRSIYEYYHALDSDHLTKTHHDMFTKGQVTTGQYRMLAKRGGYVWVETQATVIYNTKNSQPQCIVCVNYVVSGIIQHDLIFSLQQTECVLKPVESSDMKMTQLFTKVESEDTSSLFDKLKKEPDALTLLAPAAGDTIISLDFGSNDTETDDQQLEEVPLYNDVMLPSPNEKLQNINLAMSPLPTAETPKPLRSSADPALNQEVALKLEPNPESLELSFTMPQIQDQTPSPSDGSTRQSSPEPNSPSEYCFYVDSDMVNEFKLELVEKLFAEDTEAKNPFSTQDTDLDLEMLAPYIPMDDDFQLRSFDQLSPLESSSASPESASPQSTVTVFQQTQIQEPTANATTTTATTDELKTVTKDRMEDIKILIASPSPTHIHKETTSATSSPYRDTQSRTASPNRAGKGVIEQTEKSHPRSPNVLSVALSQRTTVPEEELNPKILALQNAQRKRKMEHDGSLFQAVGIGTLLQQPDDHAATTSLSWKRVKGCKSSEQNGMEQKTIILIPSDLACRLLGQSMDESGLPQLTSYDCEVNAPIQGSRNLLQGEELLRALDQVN
In short: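 RT-PCR/capillary electrophoresis fluorescence readout of reporter transcripts from endogenous-TF-driven cis elements in transfected HepG2 cells, 24 h exposure; activity fitted in both directions against DMSO controls.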

[14] = target: Hepatocyte nuclear factor 6 (Homo sapiens) (UniProt Q9UBC0); experiment: ATG_HNF6_CIS: Attagene CIS-FACTORIAL HepG2 Assay for human Hepatocyte Nuclear Factor 6 (HNF6) (AID 2282952); conditions: HepG2 Attagene cis-factorial HNF6 reporter transcription; actives raise or lower the signal
Sequence of Hepatocyte nuclear factor 6 (Homo sapiens) (Q9UBC0 whole entry, looked up): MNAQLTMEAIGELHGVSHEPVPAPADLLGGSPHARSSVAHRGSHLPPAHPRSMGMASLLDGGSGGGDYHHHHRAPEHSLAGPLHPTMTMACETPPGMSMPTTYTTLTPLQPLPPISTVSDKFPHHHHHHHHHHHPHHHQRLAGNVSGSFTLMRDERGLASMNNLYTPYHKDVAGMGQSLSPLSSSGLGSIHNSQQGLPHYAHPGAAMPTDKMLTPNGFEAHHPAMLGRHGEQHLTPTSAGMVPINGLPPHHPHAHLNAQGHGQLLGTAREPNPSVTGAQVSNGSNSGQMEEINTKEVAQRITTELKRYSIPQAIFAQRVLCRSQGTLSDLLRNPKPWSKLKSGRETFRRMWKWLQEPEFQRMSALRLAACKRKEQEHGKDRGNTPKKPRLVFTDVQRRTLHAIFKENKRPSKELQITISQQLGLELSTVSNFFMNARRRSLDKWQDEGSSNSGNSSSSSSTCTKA
In short: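 Endogenous transcription factor activity in human HepG2 liver cells was captured through cis-regulated reporter constructs. After 24 h treatment, reporter mRNA was measured by RT-PCR with capillary electrophoresis, and activity was fitted in both directions relative to DMSO.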

[15] = target: Heat shock factor protein 1 (Homo sapiens) (UniProt Q00613); experiment: ATG_HSE_CIS: Attagene CIS-FACTORIAL HepG2 Assay for human Heat Shock Transcription Factor 1 (HSE) (AID 2282953); conditions: HepG2 HSE cis-reporter, Attagene RNA transcription; actives raise or lower the signal
Sequence of Heat shock factor protein 1 (Homo sapiens) (Q00613 whole entry, looked up): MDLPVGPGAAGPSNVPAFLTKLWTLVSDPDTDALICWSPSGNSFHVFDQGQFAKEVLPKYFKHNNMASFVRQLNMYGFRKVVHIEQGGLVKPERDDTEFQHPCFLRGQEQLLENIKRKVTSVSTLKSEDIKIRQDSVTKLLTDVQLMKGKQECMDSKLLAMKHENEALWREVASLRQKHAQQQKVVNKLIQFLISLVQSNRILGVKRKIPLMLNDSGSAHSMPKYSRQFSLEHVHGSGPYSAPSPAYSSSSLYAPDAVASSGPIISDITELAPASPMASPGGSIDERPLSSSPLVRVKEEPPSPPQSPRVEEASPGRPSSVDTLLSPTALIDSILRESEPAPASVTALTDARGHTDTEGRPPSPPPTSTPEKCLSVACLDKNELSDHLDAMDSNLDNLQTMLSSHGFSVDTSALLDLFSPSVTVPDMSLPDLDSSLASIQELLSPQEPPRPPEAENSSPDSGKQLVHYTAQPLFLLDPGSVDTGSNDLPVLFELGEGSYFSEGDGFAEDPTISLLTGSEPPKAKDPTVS
In short: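 Using HepG2 with transfected cis-driven reporter constructs, compound effects on endogenous factor activity are scored as reporter mRNA change at 24 h. Detection: RT-PCR, HpaI digestion, capillary electrophoresis; bidirectional fitting to DMSO.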

[16] = ATG_MRE_CIS: Attagene CIS-FACTORIAL HepG2 Assay for human Metal Responsive Element (MRE) (AID 2282954); conditions: HepG2 MRE cis-reporter transcription, Attagene multiplex; actives raise or lower the signal
In short: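 Multiplexed cis-reporter assay in human HepG2 liver cells, 24 h incubation with test chemical. Reporter transcripts measured by RT-PCR and capillary electrophoresis; values from bidirectional curve fitting versus DMSO.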

[17] = ATG_PBREM_CIS: Attagene CIS-FACTORIAL HepG2 Assay for human Phenobarbital-responsive Enhancer Module (PBREM) (AID 2282955); conditions: HepG2 PBREM cis-reporter, Attagene multiplexed transcription; actives raise or lower the signal
In short: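 Reporter mRNA read by RT-PCR, 6-FAM primer extension, HpaI digestion and capillary electrophoresis. Transfected HepG2 cells, 24 h compound exposure. Gain or loss of signal fitted bidirectionally relative to DMSO baseline.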

[18] = target: Bile acid receptor (Homo sapiens) (UniProt Q96RI1); experiment: ATG_IR1_CIS: Attagene CIS-FACTORIAL HepG2 Assay for human Nuclear Receptor Subfamily 1 Group H Member 4 (NR1H4), IR1 submotif (AID 2282946); conditions: IR1 reporter transcription, actives raise or lower the signal
Sequence of Bile acid receptor (Homo sapiens) (Q96RI1 whole entry, looked up): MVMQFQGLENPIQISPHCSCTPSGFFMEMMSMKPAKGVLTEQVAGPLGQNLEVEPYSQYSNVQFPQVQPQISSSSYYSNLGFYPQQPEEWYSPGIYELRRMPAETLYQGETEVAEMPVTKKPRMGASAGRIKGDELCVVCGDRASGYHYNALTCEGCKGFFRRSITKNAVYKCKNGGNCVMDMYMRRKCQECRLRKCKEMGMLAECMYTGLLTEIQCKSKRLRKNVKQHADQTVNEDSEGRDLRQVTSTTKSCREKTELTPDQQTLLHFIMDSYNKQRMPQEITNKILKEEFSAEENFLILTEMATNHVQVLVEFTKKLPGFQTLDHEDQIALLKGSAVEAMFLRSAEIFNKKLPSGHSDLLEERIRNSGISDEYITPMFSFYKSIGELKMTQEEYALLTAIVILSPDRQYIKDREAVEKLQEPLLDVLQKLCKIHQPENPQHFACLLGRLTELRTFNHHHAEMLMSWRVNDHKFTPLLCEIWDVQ
In short: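 HepG2 cells transiently transfected with multiplexed cis-element reporter units read endogenous transcription factor activity. After 24 h compound exposure, reporter mRNA was quantified by RT-PCR, fluorescent labelling, HpaI digestion and capillary electrophoresis; bidirectional fitting versus DMSO baseline.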

Measured: outcome

CC(=O)OCC(COC(C)=O)OC(C)=O
not listed: [17] | [18]
inactive: all other assays above

CCCC(=O)O
not listed: [9] | [18]
inactive: all other assays above

CCCCC(CC)CO (centres undefined)
inactive: all assays above

Cc1cc(Cc2ccc(N)c(C)c2)ccc1N
inactive: all assays above

O=C(Oc1ccccc1)c1cccc(C(=O)Oc2ccccc2)c1
inactive: all assays above

O=NO
not listed: [9] | [18]
inactive: all other assays above

CC(=O)S[C@H](C(=O)N[C@H]1Cc2ccccc2[C@H]2CCC[C@@H](C(=O)O)N2C1=O)C(C)C
not listed: [9]
inactive: all other assays above
